Vc quorum ag: quorum light induction in luxS cqsA deficient V. cholerae. activation, % at 18.7 µM. V. cholerae BH1578 lux reporter, luminescence, 6 h. 350,000 tested, 0.16% active. AID 588436; in the data active = activation mostly above about 9.7%, no sharp cut-off
GDH-TPI counter-1: counter-screen for M. tuberculosis FBA inhibitors: GDH-TPI coupled enzymes; inhibition, % at 4.8 µM; 360,000 tested, 1.2% active; GDH-TPI coupled enzyme counterscreen, NADH absorbance; in the data active = inhibition above about 30%;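 also: 0% = DMSO wells and 100% = wells lacking the enzyme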
FBA Mtb inh: inhibits M. tuberculosis FBA enzyme | P9WQA3 | purified M. tuberculosis FBA, fluorescence read-out | inhibition, % at 1 µM | AID 588726 | 360,000 tested, 2.3% active;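 also: 0% = vehicle and 100% = reference inhibitor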
Target sequence (P9WQA3 whole entry, looked up): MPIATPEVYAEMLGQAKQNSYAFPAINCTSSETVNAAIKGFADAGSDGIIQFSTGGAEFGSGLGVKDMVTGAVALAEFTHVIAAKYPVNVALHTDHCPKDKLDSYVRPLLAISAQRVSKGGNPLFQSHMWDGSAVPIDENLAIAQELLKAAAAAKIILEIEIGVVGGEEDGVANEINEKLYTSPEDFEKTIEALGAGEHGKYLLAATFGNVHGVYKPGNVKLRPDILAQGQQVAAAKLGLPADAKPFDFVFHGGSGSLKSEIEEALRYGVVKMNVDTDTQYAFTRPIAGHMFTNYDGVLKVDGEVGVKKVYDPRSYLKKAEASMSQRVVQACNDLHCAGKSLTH
Mtb BioA inh: BioA (M. tuberculosis) enzyme inhibition; purified M. tuberculosis BioA enzyme, plate reader; AID 602481; 360,000 tested, 0.096% active; inhibition, % at 9.99 µM; in the data active = inhibition above about 40%
Mtb FBA inh conf: confirmation of M. tuberculosis fructose-bisphosphate aldolase inhibitors. shares compounds with FBA Mtb inh. purified M. tuberculosis FBA, fluorescence read-out. 5,600 tested, 78% active. inhibition, % at 1 µM;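 also: 0% = vehicle wells and 100% = reference inhibitor wells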
GDH-TPI counter-2: inhibits GDH-TPI coupling enzymes, flagging Mtb FBA hits. shares compounds with FBA Mtb inh. GDH-TPI coupled enzyme counterscreen, fluorescence. inhibition, % at 1 µM. 5,600 tested, 81% active. AID 652141; in the data active = inhibition above about 10%
GDH-TPI dose: inhibits GDH-TPI coupling enzymes in dose response; shares compounds with FBA Mtb inh; GDH-TPI coupled enzyme assay, fluorescence, artifact counterscreen; IC50, µM; 170 tested, 79% active; AID 652145; call rule not given here
Starred values were filed as active, the others as inactive; i = inactive; nt = no result shown; + = active, no number. Rows were chosen to be rich in hits. Some 3% of all compounds tested hit in one or more screens of this group. Rule as the data show it, unless noted: active = inhibition above about 27%; inactive = the rest.

SMILES	Vc quorum ag	GDH-TPI counter-1	FBA Mtb inh	Mtb BioA inh	Mtb FBA inh conf	GDH-TPI counter-2	others
Cc1ccc(CNC(=O)c2ccc(NC(=O)C3=CSCCO3)cc2)cc1	0	2	1	0	nt	nt
Brc1ccc2[nH]c3c(NCc4ccccn4)ncnc3c2c1	-1	-1	2	-1	nt	nt
C[C@H](CO)N1C[C@H](C)[C@H](CN(C)Cc2ccc(C(=O)Nc3ccccc3N)cc2)Oc2c(NC(=O)c3nc4ccccc4s3)cccc2C1=O	nt	nt	nt	0	nt	nt
Cc1noc(C)c1S(=O)(=O)Nc1cccc2c1O[C@H](CN(C)Cc1ccc(C(=O)O)cc1)[C@H](C)CN([C@@H](C)CO)C2=O	nt	nt	nt	-3	nt	nt
Cc1ccc(C2=NOC3(CC(=O)N(c4ccc(C)cc4)C3=O)C2)cc1 (stereo unspecified)	0	28	29*	nt	43*	38*
C[C@@H]1CN([C@H](C)CO)C(=O)c2cc(NC(=O)c3ccccc3)ccc2O[C@@H](C)CCCCO[C@@H]1CN(C)C(=O)c1ccncc1	nt	nt	nt	-2	nt	nt
CCN(CC)c1nc2cc(OC)ccc2cc1C#N	-1	17	32*	-1	50*	35*
C[C@@H]1CN([C@H](C)CO)C(=O)c2cc(C#CC3(O)CCCC3)cnc2O[C@H]1CN(C)C(=O)CC1CC1	nt	nt	nt	1	nt	nt
C[C@@H]1CN([C@@H](C)CO)C(=O)Cc2cc(NC(=O)Nc3ccc(C(F)(F)F)cc3)ccc2O[C@H]1CN(C)CC1CCCCC1	nt	nt	nt	-1	nt	nt
Cc1ccc(-n2c3nc(=O)n(C)c(=O)c-3cc3ccccc32)cc1	0	13	27*	4	93*	87*
C[C@H]1CN([C@@H](C)CO)C(=O)Cc2cc(N(C)C)ccc2O[C@@H]1CN(C)C(=O)Nc1ccc2c(c1)OCO2	nt	nt	nt	1	nt	nt
O=C(NC1CCCC1)c1ccc2c(c1)N(Cc1ccccc1)CCS2	-7	9	90*	-2	103*	116*
CCC1C(=O)n2nc(-c3ccccc3)cc2N=C1C (stereo unspecified)	i	8	40*	nt	+	145*
Cc1cc(=O)oc2c3c(cc(OCC(=O)N[C@@H](CC(C)C)C(=O)O)c12)OC(C)(C)CC3	-8	11	39*	1	39*	35*
Cc1ccc2oc(C(=O)Nc3nnc(C)s3)c(C)c2c1	i	14	-1	-1	nt	nt
O=C(C1CCCC1)N1CCCCN2[C@H](CO)[C@@H](c3ccc(-c4cccc(F)c4)cc3)[C@@H]2C1	nt	nt	nt	0	nt	nt
CCOC(=O)c1[nH]c2ccc(OCC)cc2c1NC(=O)CN1CCN(c2ccccc2)CC1	i	-6	13	-1	nt	nt
COc1ccc(CCn2c(=N)c(S(=O)(=O)c3ccccc3)cc3c(=O)n4ccccc4nc32)cc1	-5	-4	3	-4	nt	nt
Cc1ccc(NC(=O)Cc2n[nH]c(=S)n2C)cc1	-1	-9	3	-3	nt	nt
O=C(O)CN(c1ccccn1)S(=O)(=O)c1ccccc1	0	0	36*	-1	94*	87*
C=COCCCNc1ncnc2sc(-c3ccccc3)cc12	i	13	38*	3	51*	40*
COc1ccc(NC(=O)N(C)C[C@H]2Oc3ccc(NS(C)(=O)=O)cc3C(=O)N([C@@H](C)CO)C[C@@H]2C)cc1	nt	nt	nt	0	nt	nt
C[C@@H]1CN([C@H](C)CO)C(=O)c2cccc(NC(=O)Nc3ccccc3)c2O[C@H]1CN(C)S(=O)(=O)c1ccc(F)cc1	nt	nt	nt	0	nt	nt
C/C=C/c1ccc([C@@H]2[C@@H](CN(C)C(=O)CC)N(S(C)(=O)=O)[C@H]2CO)cc1	nt	nt	nt	-5	nt	nt
CC(=O)Nc1ccc2c(c1)nc1n2CCN(C2CCCCC2)C1	-1	8	56*	nt	197*	135*
SMILES	Vc quorum ag	GDH-TPI counter-1	FBA Mtb inh	Mtb BioA inh	Mtb FBA inh conf	GDH-TPI counter-2	others
O=C(c1c[nH]c2ccc(S(=O)(=O)N3CCC4(CC3)OCCO4)cc2c1=O)N1CCC2(CC1)OCCO2	i	-2	34*	nt	46*	44*
CC(C)NC(=O)N[C@H]1CC[C@@H](CC(=O)NCCN2CCCC2)O[C@@H]1CO	nt	nt	nt	0	nt	nt
c1ccc(Nc2nnc(-c3cccc4ccccc34)o2)cc1	-1	13	4	-2	nt	nt
Cc1ccc2c(COC(=O)CC3Sc4ccccc4NC3=O)cc(=O)oc2c1C (stereo unspecified)	0	3	-2	0	nt	nt
COCCNc1nnc(SC(C)C(=O)Nc2ccc(-c3nc4ccc(C)cc4s3)cc2)s1 (stereo unspecified)	-2	29	40*	-1	+	+
COc1ccc(S(=O)(=O)Nc2cccc3c2O[C@H](CN(C)C(=O)Nc2ccc(F)cc2)[C@H](C)CN([C@@H](C)CO)C3=O)cc1	nt	nt	nt	-2	nt	nt
Cc1cccc(C)c1NC(=S)Nc1ccccc1C(=O)NCc1ccco1	i	5	39*	-2	25	7	GDH-TPI dose=>10
COc1ccc(-n2nc3ccc(N)cc3n2)cc1	-1	16	56*	1	54*	41*
O=C(CN1C(=O)S/C(=C/c2cccs2)C1=O)N1CCCC1	i	21	-1	-1	nt	nt
CCC(C)n1c(-c2cccs2)nc2nc3ccccc3nc21 (stereo unspecified)	nt	13	53*	3	102*	76*
COc1ccc(NC(=O)C2(C)Cc3c(-c4ccc(N(C)C)cc4)ccnc3O2)cc1 (stereo unspecified)	1	19	33*	0	104*	91*
COc1ccc2c(C)cc(=O)oc2c1C	i	2	54*	1	+	196*
CCCOc1ccc(-c2nc3c(c(=O)[nH]c(=O)n3Cc3ccccc3)n2CCO)cc1OCC	0	-1	38*	1	0	-4
COc1ccc(-c2sc3cc4c(cc3c2C#CC2(O)CCCCC2)OCO4)cc1	0	12	6	-1	nt	nt
Cc1noc(C)c1NC(=O)Nc1cccc2c1O[C@H](CN(C)Cc1ccc(Cl)c(Cl)c1)[C@H](C)CN([C@@H](C)CO)C2=O	nt	nt	nt	2	nt	nt
COCCNc1cc(C)nc2c(-c3ccccc3OC)c(C)nn12	0	14	6	-2	nt	nt
O=C(COC(=O)Cn1cnc2ccccc21)NCCc1ccc(Cl)cc1	i	-3	56*	-2	46*	36*
COc1ccc(-c2csc(N3CCC(c4ccccc4)C3)n2)cc1 (stereo unspecified)	i	1	45*	11	133*	91*
COc1ccc2ccccc2c1C1NC(=O)c2ccccc2N1 (stereo unspecified)	i	6	44*	nt	102*	74*
O=C(COc1ccc2c3c(c(=O)oc2c1)CCCC3)NCCCN1CCCC1=O	0	14	62*	2	92*	79*
CC(Oc1ccc2c(c1)oc(=O)c1ccccc12)C(=O)NCCCN1CCOCC1 (stereo unspecified)	i	11	64*	-1	11	10	GDH-TPI dose=2.9*
COc1ccc2cc(C#N)c(N3CCOCC3)nc2c1	0	5	37*	2	66*	63*
O=C(Nc1ccccc1F)N[C@H]1CC[C@@H](CCNS(=O)(=O)c2ccccc2)O[C@H]1CO	nt	nt	nt	-3	nt	nt
O=C(CSCc1ccccc1)Nc1ccc2c(c1)C(=O)NC2=O	-1	10	0	nt	nt	nt

From PubChem BioAssay
